WRN helicase inh = inhibitors of human WRN helicase | Q14191 | WRN helicase unwinding, fluorescent forked duplex, kinetic | Potency, µM (titrated, usually from 114 µM), for inactives: top-dose activity change, negative = inhibition, most hits filed as inhibitors | 360,000 compounds, 0.46% hits; note: potency is the fitted concentration of half-maximal effect; % is set by controls: 0 for no effect and ±100 for the full control effect; nearly all actives have a fitted effect of over 55% in size
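Enzyme (20 nM final) and test compound sit together 15 min at room temperature before substrate addition. Substrate is a single-forked duplex oligonucleotide (100 nM) labelled with fluorophore and quencher, with 2 mM ATP; helicase unwinding raises red fluorescence, read kinetically.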
Pol eta inh-1 = DNA polymerase eta (human) inhibition; recombinant Pol eta, fluorescent DNA replication assay; Potency, µM (titrated, usually from 114 µM), for the others: at the highest dose activity change, negative = inhibition, actives largely listed as inhibitors; 390,000 compounds, 1.2% hits; note: potency is the fitted concentration of half-maximal effect; % is set by controls: 0 for no effect and ±100 for the full control effect
Target sequence (Q9Y253 whole entry, looked up): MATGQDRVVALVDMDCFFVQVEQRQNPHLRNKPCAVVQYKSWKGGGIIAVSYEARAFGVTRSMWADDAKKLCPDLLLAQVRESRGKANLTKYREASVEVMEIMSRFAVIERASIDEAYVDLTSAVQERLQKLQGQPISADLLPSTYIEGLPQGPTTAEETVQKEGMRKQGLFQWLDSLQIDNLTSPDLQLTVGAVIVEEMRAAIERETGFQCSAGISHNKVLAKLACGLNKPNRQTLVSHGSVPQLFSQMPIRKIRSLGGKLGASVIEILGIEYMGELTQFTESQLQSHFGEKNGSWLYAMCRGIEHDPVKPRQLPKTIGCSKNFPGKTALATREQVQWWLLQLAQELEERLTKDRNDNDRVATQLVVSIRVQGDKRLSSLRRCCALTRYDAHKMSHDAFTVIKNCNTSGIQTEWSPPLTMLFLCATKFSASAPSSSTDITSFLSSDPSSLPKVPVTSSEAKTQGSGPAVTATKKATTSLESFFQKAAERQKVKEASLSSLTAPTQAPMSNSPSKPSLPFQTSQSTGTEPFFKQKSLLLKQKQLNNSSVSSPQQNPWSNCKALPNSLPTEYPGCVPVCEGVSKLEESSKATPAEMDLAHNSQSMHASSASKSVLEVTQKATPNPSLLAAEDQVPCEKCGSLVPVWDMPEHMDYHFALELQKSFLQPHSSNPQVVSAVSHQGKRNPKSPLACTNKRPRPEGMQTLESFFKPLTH
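Pol eta (10 nM) was preincubated with compounds for 15 min at room temperature, after which fluorescent replication substrate (50 nM final) was added to start the reaction. Fluorescence was read kinetically at 0 and 10 min.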
Pol kappa inh-1 = DNA polymerase kappa (human) inhibition | Q9UBT6 | purified Pol kappa, fluorescent DNA synthesis assay, 10 min | Potency, µM (doses to about 107 µM), for inactives: top-dose activity, negative = inhibition, hits mostly inhibitors | 400,000 compounds, 0.53% hits; note: potency is the fitted concentration of half-maximal effect; % is set by controls: 0 for no effect and ±100 for the full control effect
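Here, compound and 10 nM enzyme are combined for 15 min at room temperature; adding 50 nM substrate (final) starts DNA synthesis, tracked by fluorescence at 0 and 10 min against buffer-only wells.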
Pol beta inh-1 = DNA polymerase beta (human) inhibition. Potency, µM (titrated, usually from 114 µM), for inactives: top-dose activity change, negative = inhibition, usual class: inhibitors. AID 485314. 340,000 compounds, 1.3% hits. Pol beta primer extension/strand displacement, fluorescence kinetic. P06746; note: potency is the fitted concentration of half-maximal effect; % is set by controls: 0 for no effect and ±100 for the full control effect
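Enzyme-only controls used 10 nM Pol beta; buffer lacking enzyme served as negative control. Compound preincubated 15 min, then 50 nM substrate added; 0 and 10 min reads at room temperature.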
Pol iota inh = DNA polymerase iota (human) inhibition; Potency, µM (doses to about 115 µM), for inactives: at the highest dose activity, negative = inhibition, usual class: inhibitors; Pol iota fluorescent replication assay, 10 min; Q9UNA4; 390,000 compounds, 1% hits; note: potency is the fitted concentration of half-maximal effect
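Fluorescent replication assay read twice, at 0 min and 10 min after adding 50 nM (final) substrate. Enzyme (10 nM) and compounds were first incubated 15 min at room temperature; enzyme-free buffer wells were negative controls.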
FEN1 inhibitor = inhibitors of human flap endonuclease 1. AID 588795. Potency, µM (series often up to 114 µM), for inactives: at the highest dose activity change, negative = inhibition, actives largely listed as inhibitors. P39748. Recombinant FEN1 flap cleavage, fluorescence, 15 min. 390,000 compounds, 0.35% hits; note: potency is the fitted concentration of half-maximal effect; % is set by controls: 0 for no effect and ±100 for the full control effect; nearly all actives have a fitted effect of over 65% in size
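In this screen, 50 nM flap DNA substrate was added to 10 nM FEN1 pretreated with compound for 15 min at room temperature; cleavage was followed with reads at 0 and 15 min, and Hill fitting gave concentration–response parameters.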
Pol beta inh-2 = Human Pol beta inhibitor hit validation; Pol beta primer extension/strand displacement, fluorescence kinetic; shares compounds with Pol beta inh-1; 250 compounds, 87% hits; Potency, µM, usual class: inhibitors; calls by dose curve; note: potency is the fitted concentration of half-maximal effect
Klenow counter = Klenow polymerase inhibition, pol beta selectivity check. activity change, negative = inhibition, % at 57.1 µM. AID 540300. shares compounds with Pol beta inh-1. Klenow exo- polymerase counter-screen, fluorescent DNA substrate. 250 tested, under 10 active
HIV RT inh = counter-screen for DNA polymerase beta inhibitors: HIV-1 RT inhibition | shares compounds with Pol beta inh-1 | HIV-1 RT polymerase activity, counter-screen | activity % (negative = inhibition, positive = activation), % at 57.1 µM | 250 tested, under 10 active
POLB valid = DNA polymerase beta inhibition, radiolabeled validation; shares compounds with Pol beta inh-1; AID 540325; inhibition, % at 10 µM; radiolabeled primer extension gel assay, phosphorimager; 110 compounds, 91% hits;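 active = inhibition at 10 µM of 30% or more; inconclusive = no clear call, values can overlap the other calls; inactive = inhibition at 10 µM under 30%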
PGK validate = validation of Trypanosoma brucei phosphoglycerate kinase inhibitors; shares compounds with Pol kappa inh-1; TbPGK coupled GAPDH assay, Kinase-Glo luminescence; Potency, µM (doses to about 57.5 µM), for the others: at the highest dose activity change, negative = inhibition, most hits filed as inhibitors; 500 compounds, 79% hits; AID 686980; note: potency is the fitted concentration of half-maximal effect; % is set by controls: 0 for no effect and ±100 for the full control effect; nearly all actives have a fitted effect of over 65% in size
Pol iota confirm = Inhibitors of human DNA polymerase iota, confirmation | shares compounds with Pol kappa inh-1 | Pol iota primer extension, TAMRA/BHQ fluorescence | Potency, µM, most hits filed as inhibitors | 1,500 compounds, 77% hits | AID 720496; note: potency is the fitted concentration of half-maximal effect
GALK inh confirm = galactokinase (human) inhibition, confirmation. Potency, µM (highest dose often 115 µM), inactives show at the highest dose activity, negative = inhibition, actives largely listed as inhibitors. purified GALK, Kinase-Glo ATP depletion luminescence. shares compounds with Pol eta inh-1. 150 compounds, 70% hits. AID 2015
Redox cycling = generates H2O2 by redox cycling, flagging GALK artifacts; shares compounds with Pol eta inh-1; Phenol red-HRP H2O2 redox cycling, absorbance 600 nm; Potency, µM (series often up to 115 µM), inactives show top-dose activity change, negative = H2O2 signal, actives largely listed as inhibitors; 150 compounds, 40% hits; AID 2035
HEK293 tox = reduces HEK-293 cell viability in GALK counter-screen; shares compounds with Pol eta inh-1; Potency, µM (top dose mostly 46.1 µM), without a hit: top-dose activity change, negative = cytotoxicity, most hits filed as inhibitors; 170 compounds, 10% hits; AID 2547; HEK-293 viability, ATP luminescence (CellTiter-Glo), 24/48 h; note: potency is the fitted concentration of half-maximal effect; % is set by controls: 0 for no effect and ±100 for the full control effect
Pol kappa inh-2 = Pol kappa (human) inhibition, cherry-pick confirmation | shares compounds with Pol eta inh-1 | purified Pol-kappa, fluorescent strand-displacement substrate | Potency, µM, actives largely listed as inhibitors | 920 compounds, 76% hits | AID 720501; note: potency is the fitted concentration of half-maximal effect
Pol eta inh-2 = confirmation of human DNA polymerase eta inhibitors; shares compounds with Pol eta inh-1; 2,600 compounds, 64% hits; Pol eta primer extension, TAMRA/BHQ fluorescence, 10 min; Potency, µM, hits mostly inhibitors; note: potency is the fitted concentration of half-maximal effect
Starred values were filed as active, the others as inactive; u = inconclusive; x = not tested or not shown; [ ] = remark or other dose. In the library only some 2.4% were active in any assay of this set; here they are far more common. Unless noted, calls come from the whole dose curve; as a rule, active = well fitted curve in the direction sought with a large enough effect; inconclusive = small, poorly fitted or top-dose-only effect, or another doubt; inactive = no such curve, though single readings can be large; an effect the other way counts as inactive or inconclusive.

SMILES	WRN helicase inh	Pol eta inh-1	Pol kappa inh-1	Pol beta inh-1	Pol iota inh	FEN1 inhibitor	Pol beta inh-2	Klenow counter	HIV RT inh	POLB valid	Pol iota confirm	Pol eta inh-2	others
Cc1ccc2nc(/C(C#N)=C/c3ccc(-c4cccc([N+](=O)[O-])c4)o3)[nH]c2c1	u	u	-31%	5µM*	10µM*	45µM*	5.6*	-39	32	x	u	76*
NC(=O)Cn1c(O)c(N=NC(=O)CNC(=O)/C=C/c2ccccc2)c2ccccc21	3%	-29%	-2%	u	-19%	15%	x	x	x	x	x	x
O=C(Cn1c(=O)n(-c2ccc(Cl)cc2)c(=O)c2oc3ccccc3c21)Nc1ccccc1	x	-1%	0%	5%	-15%	-2%	x	x	x	x	x	x
Cc1cc(=O)oc2cc(OCc3ccc(C(=O)OCC(=O)NC4CCS(=O)(=O)C4)cc3)ccc12 (stereo not drawn)	-32%	22µM*	79µM*	3.5µM*	20µM*	-23%	25*	-20	-4	75*	38*	27*
CSc1nc(SCC(=O)O)c2sc3nc(-c4ccccc4)c4c(c3c2n1)CCC4	u	u	u	2.5µM*	u	u	4*	u	-3	x	15*	67*
O=C(CSc1ccsc1[N+](=O)[O-])N1CCN(c2ccc(Cl)cc2)CC1	-9%[11.6 µM]	28µM*	u	14µM*	28µM*	11%	40*	-27	62	x	x	u
COc1ccc(-c2nnc(Nc3ccc(S(=O)(=O)Nc4nccs4)cc3)c3ccccc23)cc1	50µM*	32µM*	50µM*	1.8µM*	20µM*	u	7.9*	-21	26	x	u	43*	Pol kappa inh-2=34*
Cn1nc(-c2ccc(OCC(=O)Nc3ccccc3)cc2)c2ccccc2c1=O	-2%	7%	-8%	-21%	5%	5%	x	x	x	x	x	x
Cc1ccc(CSc2nc(-c3ccc(C(C)(C)C)cc3)nc3cc(=O)[nH]n23)cc1	x	50µM*	u	u	u	-8%	x	x	x	x	x	85*
CCc1ccc(NC2=NC(C(=O)c3ccccc3)CC(=O)N2)cc1 (stereo not drawn)	1%	-2%	-7%	u	13%	0%	x	x	x	x	x	x
O=C1/C(=C\c2ccc(O)c(O)c2)C(c2ccccc2)=NN1c1ccccc1	u	8.9µM*	71µM*	8.9µM*	22µM*	-14%	7.1*	-12	-18	x	x	43*	GALK inh confirm=u;Redox cycling=u;HEK293 tox=-12%;Pol kappa inh-2=19*
O=C(/C=C/c1ccccc1Cl)Nc1nc(-c2cccs2)ns1	x	-18%	-3%	18%	32%	-1%	x	x	x	x	x	x
O=Cc1cc2c3c(c1)CCCN3CCC2	x	x	-19%	x	10%	3%	x	x	x	x	x	x
O=C(O)COc1ccc(/C=N/n2c(COc3ccccc3)nc3ccccc3c2=O)cc1	-32%	-1%	-12%	3%[57.1 µM]	8%	5%	x	x	x	x	x	x
CC1=NN(c2ccc(C)c(C)c2)C(=O)/C1=C\C=C\c1ccc([N+](=O)[O-])o1	4%[11.6 µM]	40µM*	50µM*	7.1µM*	11µM*	-29%	32*	-19	17	99*	42*	54*
COc1ccc(Cl)cc1NC(=O)Cn1nnc(C(=O)NCc2ccc3c(c2)OCO3)c1N	-7%	-2%	-24%	-16%	7%	-1%	x	x	x	x	x	x
Cc1cc(N)ccc1-n1c(C)ccc1C	-9%	-3%	-16%	42%	4%	-13%	x	x	x	x	x	x
CCN(CC)c1ccc(NC(=O)CCS(=O)(=O)c2ccc(Br)cc2)c(C)c1	u	14µM*	u	7.1µM*	40µM*	0%	10*	-24	u	x	47*	17*	PGK validate=10µM*;Pol kappa inh-2=7.5*
COc1ccccc1N1CCN(CCn2c(=O)c3c(c4ccccc4n3C)n(C)c2=O)CC1	x	x	6%[19.4 µM]	x	x	x	x	x	x	x	x	x
COCCn1c(C)cc(C(=O)COC(=O)c2cc3c(s2)CCC3)c1C	u	8.9µM*	40µM*	10µM*	u	-27%	32*	-23	26	84*	38*	67*
